Among all 290,000 compounds or so, about 27,000 (9.3%) were called active. The full list was thinned out, with actives kept by preference. A number with no mark means an inactive call. Rule as the data show it: active = inhibition mostly above about 28% (no sharp cut-off); inactive = mostly below about 43%.
Assay: A qHTS for Small Molecule Inhibitors of Shiga Toxin; also: 0% is about no effect
Settings: Vero cells, Shiga toxin protein synthesis inhibition reporter; at 38.7 µM, stronger effect = higher value
In the case of `COc1ccccc1N1CCN(S(=O)(=O)c2ccc(Cl)cc2)CC1`, the inhibition is reported as -2.2%.
With `Clc1ccc(Cc2nnc(-c3cccs3)o2)cc1` the inhibition was 12.1%.
In the case of `O=C(COc1ccc(Cl)cc1)NCCC1=CCCCC1`, the inhibition is reported as 19.6%.
In the case of `CC1CCc2c(sc3nc4n(c(=O)c23)CCS4)C1` (centres undefined), the inhibition is reported as 33.9%.
With `CC(C)c1ccc(C2C(C(=O)c3ccco3)=C(O)C(=O)N2CC2CCCO2)cc1` (centres undefined) the inhibition was 1.66%.
For `CC(C)CN(CC(C)C)C(=O)CN1c2cccc3cccc(c23)S1(=O)=O`, the inhibition was 2.89%.
In the case of `COc1ccc(C(=O)C2CCCN(C(=O)c3cc(C)on3)C2)cc1F` (centres undefined), the inhibition is reported as -1.62%.
`Cc1cccc(OCC(=O)Nc2ccc(C(=O)O)cc2NC(=O)COc2cccc(C)c2)c1` gave an inhibition of -5.8%.
`CCOc1ccc(-n2c(SCC(=O)Nc3cc(C(=O)O)ccc3Cl)nc3ccccc3c2=O)cc1` showed an inhibition of 3.55%.
In the case of `Cc1cnc(NC(=O)CSc2nnc(-c3ccc(Cl)cc3Cl)n2N)s1`, the inhibition is reported as 20.9% (active).
Work on `CC(C)c1cc(C(=O)N/N=C/c2ccoc2)c(O)c(C(C)C)c1` yielded an inhibition of 4.23%.
With `CN(C)S(=O)(=O)c1ccc2oc(SCC(=O)Nc3ccccc3F)nc2c1` the inhibition was 113% (active).
In the case of `CCOC(=O)N1CCC(NC(=O)CCc2ccccc2)CC1`, the inhibition is reported as -1.93%.
`COc1cc(C(=O)N2CCN(C3CCC(C)CC3)CC2)cc(OC)c1OC` (centres undefined) showed an inhibition of -9.82%.
In the case of `O=C(OC1CCOC1=O)c1ccc(-c2nc3ccccc3s2)s1` (centres undefined), the inhibition is reported as 38.6% (active).
With `CC(CCc1ccccc1)NC(=O)c1ccc(Br)o1` (centres undefined) the inhibition was 0.792%.
Work on `Cc1ccc(NS(=O)(=O)c2cc3c(cc2C)NC(=O)CO3)cc1` yielded an inhibition of -3.52%.
For `O=C(CSc1nnc2ccccn12)c1ccccc1`, the inhibition was 74.7% (active).
`COc1ccc(C(=O)CSc2nnnn2C)c(OC)c1` showed an inhibition of 32.4%.
With `CCCC(=O)Nc1nc2ccc(NC(=O)c3c(F)c(F)c(OC)c(F)c3F)cc2s1` the inhibition was -15.8%.
In the case of `Cc1ccc(COc2ccc(/C=N/NC(=O)CN3CCCCC3)cc2)cc1`, the inhibition is reported as 87.5% (active).
For `CCOC(=O)CSc1nnc(CNc2nc(-c3ccccc3)cs2)n1C`, the inhibition was 9.53%.
With `Cn1c(=O)c(=O)n(C)c2cc(S(=O)(=O)CCC(=O)N3CCCCC3)ccc21` the inhibition was -4.02%.
With `O=C1CCc2cc(S(=O)(=O)N3CCC(C(=O)NCc4ccccc4Cl)CC3)ccc2N1` the inhibition was -4.83%.
With `CC(C)(C)n1ncc2c(=O)n(Cc3ccc(Cl)cc3)cnc21` the inhibition was 33.8%.
In the case of `CC(=O)Nc1cccc(C(=O)Nc2nc(C)cs2)c1`, the inhibition is reported as 42.6%.
Compound `Cc1cc(C(C)(C)C)n2nc(C)c(-c3ccccc3)c2n1` has an inhibition of -4.85%.
With `N#Cc1cccc(NC(=O)CCC2CCCC2)c1` the inhibition was 33.8% (active).
With `O=S(=O)(Nc1ccc2cn[nH]c2c1)c1ccccc1` the inhibition was 24%.
With `COc1ccc(/C=N/N(C)C2=NS(=O)(=O)c3ccccc32)cc1OC` the inhibition was -11.4%.
For `CCOC(=O)C1(Cc2ccccc2C)CCCN(C(=O)CN2C(=O)CSC2=O)C1` (centres undefined), the inhibition was 78.9% (active).
`CC(C(=O)NCC1CCCCC1)N(C)Cc1cccc(Cl)c1` (centres undefined) showed an inhibition of 25.2%.
In the case of `CC(=NCc1ccco1)c1c(C(F)(F)F)[nH]n(-c2nc3ccccc3s2)c1=O`, the inhibition is reported as 122% (active).
In the case of `O=C(Nc1ccc2oc(-c3ccc4ccccc4c3)nc2c1)c1cccs1`, the inhibition is reported as 80.9% (active).
Compound `O=C(OCC#CCSc1nnc(-c2ccncc2)o1)c1sc2ccccc2c1Cl` has an inhibition of -13.4%.
For `Cc1cc(C(=O)NNC(=S)Nc2ccccc2C)cs1`, the inhibition was 66.8% (active).
In the case of `O=C(NCCc1ccccc1)Oc1ccc(Cl)cc1`, the inhibition is reported as 62.7% (active).
In the case of `CCOc1cc(/C=C2\SC(N3CCCCC3)=NC2=O)ccc1O`, the inhibition is reported as 67.1% (active).
With `Cc1ccc2nc(-c3ccc(SCC(=O)Nc4cc(C)on4)nc3)[nH]c2c1` the inhibition was 71.3% (active).
Compound `NS(=O)(=O)c1ccc(CCNC(=O)CNC(=O)Cc2ccccc2)cc1` has an inhibition of -4.55%.
Compound `CCn1c(C)c(C)c2cc(C(=O)N3CCN(c4cccc(C)c4C)CC3)ccc21` has an inhibition of -9.52%.
Work on `COC(=O)c1sccc1NC(=O)c1cc(OC)c(OC)c(OC)c1` yielded an inhibition of 14.1%.
`COc1ccc(/C=N/NC(=O)c2ccncc2)cc1CN1CCCc2ccccc21` showed an inhibition of -1.95%.
`COc1ccc(C(=O)NC2CC2)cc1OC1CCN(Cc2cnn(C)c2)CC1` showed an inhibition of 14.2%.
`CC(=O)c1sc(NC(=O)c2cccc3ccccc23)nc1C` showed an inhibition of 31.4%.
`NC(=O)c1cc(-c2cccnc2)nc2ccc(Br)cc12` gave an inhibition of 20%.
For `O=C(COC(=O)c1ccc(Oc2ccccc2)cc1)Nc1nnc(-c2ccccc2)o1`, the inhibition was 6.93%.
With `COc1ccc(C=Nc2cccc3ncccc23)cc1` the inhibition was -17.4%.
Compound `COc1ccccc1OCCNC(=O)CCNC(=O)c1ccccc1Cl` has an inhibition of 5.05%.
Work on `O=C(N/N=C/c1ccc(OCc2ccccc2)cc1)c1ccc(O)cc1` yielded an inhibition of 51.1%.
For `Cc1cc(SCC(=O)c2ccccc2)nc(SCC(=O)c2ccccc2)n1`, the inhibition was 51.3%.
Compound `O=C(CN1CCN(C(=O)C2CCCO2)CC1)Nc1c(Cl)cccc1Cl` (centres undefined) has an inhibition of -6.84%.
With `CC(CC(=O)O)C(=O)c1ccc(Cl)c([N+](=O)[O-])c1` (centres undefined) the inhibition was -9.51%.
`COc1cccc(CNC(=O)Cn2c(=O)oc3cc(S(=O)(=O)N4CCCCC4)ccc32)c1` showed an inhibition of -6.29%.
In the case of `CC(CNC(=O)c1ccc(Br)o1)NC(=O)c1ccc(Br)o1` (centres undefined), the inhibition is reported as 10.2%.
Work on `COc1ccc(Cl)cc1CSc1ncn[nH]1` yielded an inhibition of 4.03%.
`CC(C)(C)OC(=O)NC(Cc1ccccc1)C(=O)NC(CSC1CCCCO1)C(=O)NN` (centres undefined) gave an inhibition of -14.3%.
In the case of `CCOc1ccc(NC(=O)CCCCCN2C(=O)[C@@H]3Cc4ccccc4CN3C2=O)cc1`, the inhibition is reported as 3.39%.
In the case of `CN(c1ccc(C(=O)N2CCc3ccccc3C2)cc1)S(C)(=O)=O`, the inhibition is reported as 52.2% (active).
For `COc1ccc(S(=O)(=O)NCCOc2ccccc2)cc1F`, the inhibition was 21%.
With `Cc1cc2c(cc1C)NC(c1ccccn1)C1=C(CC(C)(C)CC1=O)N2` (centres undefined) the inhibition was 51.7% (active).
With `COc1ccc(-n2ncc3c(N4CCCc5ccccc54)ncnc32)cc1` the inhibition was 113% (active).
In the case of `COC(=O)c1ccc(C(=O)OC)c(NC(=S)N2CCCCC2)c1`, the inhibition is reported as 12.8%.
Compound `Cc1cc(C)cc(C(=O)NCCN2CCOCC2)c1` has an inhibition of -7.36%.
With `Clc1ccc2nc(CSc3ccccc3)cn2c1` the inhibition was 31.5% (active).
With `COc1ccccc1S(=O)(=O)c1c(C)cc(C)[nH]c1=O` the inhibition was -2.84%.
For `O=C(N/N=C/c1ccco1)c1ccc(NC(=O)C2CC2)cc1`, the inhibition was -2.21%.
With `O=C(Cn1c(=S)nc2ccccn21)N1CCc2ccccc2C1` the inhibition was 38.4%.
With `Nc1nc(-c2ccccc2)cc(-c2ccccc2)n1` the inhibition was 30.7% (active).
Compound `O=C(CCS(=O)(=O)Cc1ccccc1)Nc1ccc2c(c1)OCCO2` has an inhibition of -14.4%.
In the case of `N#C/C=C/N1CCN(Cc2ccc3c(c2)OCO3)CC1`, the inhibition is reported as -6.62%.
Work on `CCOc1ccc2[nH]c(C(=O)N/N=C/c3cccc(OC)c3OC)cc2c1` yielded an inhibition of 14%.
Compound `Cc1ccc(C(=O)N2CCC(n3nccc3NC(=O)Nc3cccc(F)c3)CC2)cn1` has an inhibition of -8.38%.
Work on `O=C(NCc1ccccc1Cl)C1CCN(c2ncnc3c2nc2n3CCCCC2)CC1` yielded an inhibition of -9.78%.
For `CCSc1nc2sc3c(c2c(=O)n1-c1ccc(C)cc1)CCN(C)C3`, the inhibition was -6.21%.
Compound `CCN(CC)CCn1cnc2c1c(=O)[nH]c(=O)n2Cc1ccccc1` has an inhibition of -12.7%.
In the case of `CCn1c(=N)c(C(=O)NCCCOC)cc2c(=O)n3cccc(C)c3nc21`, the inhibition is reported as -7.15%.
`Cc1c(C)c2c(OCC(=O)NCCCO)cc3c(c2oc1=O)CCC(C)(C)O3` gave an inhibition of -7.03%.
Compound `Cc1cc(C)cc(NC(=O)CCN2C(=O)c3ccccc3C2=O)c1` has an inhibition of -3.25%.
`COC(=O)c1ccc(NC(=O)c2cc3c(CO)cnc(C)c3oc2=Nc2cccc(C(N)=O)c2)cc1` showed an inhibition of -1.8%.
For `CC(=O)N1C(=O)C2(Nc3ccccc3N2)c2ccccc21`, the inhibition was -7.58%.
`CCCCn1c(N)c(N(CC)C(=O)c2ccccc2C(F)(F)F)c(=O)[nH]c1=O` showed an inhibition of 3.43%.
`CCC(=O)Nc1ccc(S(=O)(=O)Nc2c(NC)c3ccccc3oc2=O)cc1` showed an inhibition of 8.69%.
Work on `c1ccc(-c2cc(-c3nnc4sc(-c5ccccn5)nn34)[nH]n2)cc1` yielded an inhibition of 11.6%.
In the case of `CC(C)NC(=O)N1CCN(c2ccncc2S(=O)(=O)N2CCCCC2)CC1`, the inhibition is reported as -38.7%.
`N#Cc1c(Cl)nc(-c2cccnc2)nc1-c1ccccc1` gave an inhibition of -3.23%.
With `CC(C)(C)c1ccc(C(=O)N2CCN(CCNC(=O)C(=O)Nc3ccc(F)cc3)CC2)cc1` the inhibition was -6.99%.
With `Cc1c(C(N)=O)sc2ncn(CCOc3ccccc3)c(=O)c12` the inhibition was 59.8%.
In the case of `CCN1/C(=C/C(=S)Nc2ccccc2)Sc2ccccc21`, the inhibition is reported as 62.5% (active).
`CC(=O)Nc1cccc(-c2cnc3ccccc3n2)c1` showed an inhibition of 116%.
With `Cc1cccc(NC(=S)Nc2ccc(Cl)c(Cl)c2)c1` the inhibition was 17%.
With `O=C(Nc1nc(-c2ccc3c(c2)OCO3)cs1)c1ccncc1` the inhibition was 42.9%.
In the case of `O=C(C1CCCO1)N1CCN(S(=O)(=O)c2ccc(Br)cc2)CC1` (centres undefined), the inhibition is reported as -30%.
With `CCOc1ccc(N(CC(=O)Nc2cccc(OC)c2)S(C)(=O)=O)cc1` the inhibition was 28.6%.
For `CN(c1ccccc1)S(=O)(=O)c1cc(C(=O)Nc2nc3ccccc3[nH]2)ccc1Cl`, the inhibition was 55.5%.
In the case of `C=C(C)CSc1nc(N)c2c3c(sc2n1)CCC3`, the inhibition is reported as 77.1% (active).
With `CCn1c(SCC(=O)Nc2nccs2)nnc1-c1ccncc1` the inhibition was -7.47%.
`Cc1ccc(N2C(=O)C3C4C=CC(CC4)C3C2=O)cc1Cl` (centres undefined) showed an inhibition of 6.23%.
For `CC(C)(C)c1ccc(C(=O)CSc2ncn[nH]2)cc1`, the inhibition was 63.4% (active).
